# Only some compounds are listed: those with a hit (about 2.7% of all), similar ones and a draw of the others.
# CF NFkB inh: blocks PAF-induced NF-kB reporter in cystic fibrosis cells; AID 588850; actives 0.86% (n = 360,000); KKLEB NF-kB-GFP reporter, GFP fluorescence overnight; inhibition, % at 5 µM;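 active = at least 50% inhibition at 5 µM, scaled per plate between neutral and stimulator controls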;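 note: PAF is a Pseudomonas aeruginosa culture filtrate used as stimulus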
# Peg3 prom inh: reduces Peg3 promoter-driven luciferase expression in HeLa | inhibition, % at 20 µM | AID 588405 | actives 1.7% (n = 360,000) | HeLa PEG-Prom luciferase reporter, luminescence, overnight;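 active = inhibition of at least 50% at 20 µM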
# HIF-2a block: HIF-2a inhibition. AID 624352. actives 0.72% (n = 360,000). 786-0 RCC cells HIF-2a reporter, luciferase luminescence, overnight. inhibition, % at 18.8 µM;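 active = inhibition of the luminescence signal of 40% or more relative to plate controls, in a single-dose primary screen at 18.75 µM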
# Shn3 inh set2: Schnurri-3 reporter inhibition in Clone20 osteoblasts; Clone20 osteoblast Shn3 3'UTR firefly luciferase, 24 h; inhibition, % at 12.5 µM; actives 0.52% (n = 360,000);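 active = mean inhibition of at least 75% with every replicate also reaching 75%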
# MITF TRPM1 inh: reduces MITF-dependent TRPM1 promoter luciferase signal. SK-MEL-5 TRPM1 promoter luciferase, 24 h. actives 0.83% (n = 330,000). AID 488899. inhibition, % at 12.5 µM;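 active = mean inhibition across replicates of 60% or more, whatever share of single replicates reaches that level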
# KKLEB tox: reduces viability of KKLEB cystic fibrosis airway cells | KKLEB CF airway cells viability, ATPlite luminescence, overnight; hits give low values; cells stimulated with P. aeruginosa culture filtrate | activity change (cytotoxicity), % at 5 µM | actives 0.36% (n = 360,000) | AID 602141;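 active = corrected activity change at or below -50% at 5 µM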
# Numbers stand for hits; 0 = inactive; - = no result given.
SMILES,CF NFkB inh,Peg3 prom inh,HIF-2a block,Shn3 inh set2,MITF TRPM1 inh,KKLEB tox
O=C(N=Nc1c(O)[nH]c2ccc(Br)cc12)c1cc(-c2cccc3ccccc23)n[nH]1,0,54.9,0,0,0,0
CCCNC(=O)C1(C)CCCN(CC(=O)c2ccc3c(c2)OCCO3)C1 (stereo unspecified),0,0,0,0,-,0
CC(C)C(=O)NC(c1ccc(Cl)cc1Cl)c1ccc2cccnc2c1O (stereo unspecified),0,0,0,87,0,0
CCC(=O)Nc1ccc(S(=O)(=O)NC[C@H]2O[C@@H](n3cnc4c(=O)[nH]c(N)nc43)[C@H](O)[C@@H]2O)cc1,0,0,0,0,-,0
CCN(CC)CCCNC(=O)c1cc(-c2ccccc2)c(N2CCCCC2)s1,0,97,0,0,0,0
CCc1ccc(S(=O)(=O)/N=C2\C=C(Nc3ccc(O)cc3)C(=O)c3ccccc32)cc1,99.4,103.6,68.6,94.8,99.9,-88.2
CC(C)Cn1c(SC(C)C(=O)Nc2ccc3c(c2)OCCO3)nc2ccccc2c1=O (stereo unspecified),0,0,0,0,0,0
O=C(CCCCCNc1nc(=S)[nH]c2ccccc12)N1CCN(c2ccccn2)CC1,0,55.7,0,0,0,0
COC(=O)C[C@H]1CC[C@H](NC(=O)Nc2ccccc2F)[C@@H](CO)O1,-,-,0,-,-,-
CC1(C)Cc2c(sc(NC(=O)c3ccc(C(=O)c4ccccc4)cc3)c2C(N)=O)C(C)(C)N1,0,83,0,0,0,0
COC(=O)c1cccc(NC(=O)Nc2ccc(Cl)c(Cl)c2)c1,0,0,0,0,0,0
Cc1nc2ccc(C(=O)N3c4ccccc4N=C(c4ccc5c(c4)OCO5)C3C(=O)NCc3ccccc3)cc2[nH]1 (stereo unspecified),-,-,0,-,-,-
COC1=C(OC)C(=O)C(Sc2ccc3ccccc3c2)=CC1=O,0,64,49,87,0,0
CC(C)NC(=O)C1(C)CN(S(C)(=O)=O)CC(=O)N1C1CCCCCC1 (stereo unspecified),-,-,0,-,-,-
CCc1nc2c(OCC(=O)c3ccc(F)cc3)cccn2c1N(C)C(=O)C(C)C,0,0,0,0,-,0
COc1ccc(-c2csc(C(C)(O)c3cccc(F)c3)n2)cn1 (stereo unspecified),0,0,0,0,-,0
CC(C)(C)OC(=O)NCCCCCNC(=O)c1nc[nH]c1C(=O)NCCCCCNC(=O)OC(C)(C)C,0,64,0,0,0,0
CCOc1cc([C@@H]2C[C@H]3CN(c4ccccc4)C(=O)[C@]34CCCN24)ccc1OC,0,98,0,0,0,0
COc1ccc(CN2CCC[C@]3(N[C@H](c4ccccc4)[C@@H]4C(=O)N(Cc5ccccc5)C(=O)[C@@H]43)C2=O)cc1,0,0,0,0,-,0
CC(O)(c1ccc(F)c(F)c1)c1nc(-c2cc(F)cc(F)c2)cs1 (stereo unspecified),0,0,0,0,-,0
CCCS(=O)(=O)c1ncc(Cl)c(C(=O)Nc2ccc(S(=O)(=O)Nc3ncccn3)cc2)n1,0,0,0,0,0,0
C[C@H](CO)N1C[C@H](C)[C@@H](CN(C)C(=O)Nc2ccc(C(F)(F)F)cc2)Oc2c(NC(=O)Nc3ccc(C(F)(F)F)cc3)cccc2C1=O,0,56,0,0,0,0
CC1(C(=O)NS(=O)(=O)C2CC2)CCN(C(=O)CSc2ccccc2)C1 (stereo unspecified),0,0,0,0,-,0
Cc1cccc2cc(CN(Cc3ccccc3)C(=S)NCCCN(C)C)c(=O)[nH]c12,0,0,0,0,0,0
COc1cc(/C=N/Nc2nc(Nc3ccccc3)nc(-n3nc(C)cc3C)n2)cc(OC)c1OC,72,0,0,0,0,0
COC(=O)c1nc(-c2ccc(C)cc2)[nH]c1C(C)(C)C,0,0,0,0,-,0
CCOC(=O)CSc1ccc(C(=O)N2CCN(C)CC2)cc1[N+](=O)[O-],0,104.2,0,0,0,0
Cc1cc(NC(=O)CS(=O)(=O)c2cn(Cc3cccc(C(F)(F)F)c3)c3ccccc23)no1,0,0,0,0,-,0
CCCCCCCN1C2=NCCCN2c2ccccc21,0,0,0,87,0,0
CCCCCc1ccc(-c2ccc(/C=C/C(=O)O)cc2)nc1,0,0,74,0,0,0

# From PubChem
